# FLuc counter: inhibits or activates purified firefly luciferase, miR-21 counter-screen. purified FLuc, Km substrates, luminescence inhibition. Potency, µM (series often up to 57.5 µM), for inactives: at the top dose activity change, negative = inhibition, usual class: inhibitors. actives 6.9% (n = 360,000). AID 588342;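 note: plate controls were vehicle for no effect and reference inhibitor for full effect; nearly all actives have a fitted effect of over 55% in size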
# Target sequence (P08659 whole entry, looked up): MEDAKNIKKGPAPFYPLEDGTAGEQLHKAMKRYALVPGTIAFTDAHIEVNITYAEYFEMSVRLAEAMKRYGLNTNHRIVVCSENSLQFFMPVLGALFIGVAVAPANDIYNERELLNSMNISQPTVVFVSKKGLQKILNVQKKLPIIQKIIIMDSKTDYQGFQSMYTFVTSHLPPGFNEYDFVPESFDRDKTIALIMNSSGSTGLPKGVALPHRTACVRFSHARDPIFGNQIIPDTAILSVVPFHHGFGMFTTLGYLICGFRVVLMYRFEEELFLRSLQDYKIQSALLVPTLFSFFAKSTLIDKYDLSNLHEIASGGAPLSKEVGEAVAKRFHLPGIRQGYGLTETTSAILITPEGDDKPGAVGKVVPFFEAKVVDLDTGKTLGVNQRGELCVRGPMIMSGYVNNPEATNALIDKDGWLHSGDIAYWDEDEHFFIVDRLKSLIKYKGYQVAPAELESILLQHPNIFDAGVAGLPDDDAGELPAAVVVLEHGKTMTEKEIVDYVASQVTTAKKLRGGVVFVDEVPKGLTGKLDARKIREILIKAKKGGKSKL
#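 Biochemical qHTS of compounds, final roughly 60 µM downward over six points, against 10 nM purified firefly luciferase using Km concentrations of substrates (10 uM D-luciferin, 10 uM ATP) in Tris acetate pH 7.5 buffer; luminescence output.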
# ELG1 repair inh: inhibitors of ELG1-dependent DNA repair in HEK293T cells. actives 2.3% (n = 330,000). HEK293T ELG1-luciferase reporter, luminescence, 16 h; DNA damage induced by 5-fluorouridine. Potency, µM (highest dose often 46.1 µM), without a hit: at the top dose activity change, negative = inhibition, actives largely listed as inhibitors; note: % is set by controls: 0 for no effect and ±100 for the full control effect; nearly all actives have a fitted effect of over 55% in size
#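 Quantitative HTS, concentration-response format. 2,000 cells/well co-treated with 5-fluorouridine and compound, 16 hr in 5% CO2 at 37 °C; ONE-Glo luminescence read after 30 min.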
# Rab9 promoter act: activators of Rab9 promoter; Huh7 Rab9 promoter-luciferase reporter, luminescence, 24 h; Potency, µM (series often up to 9.22 µM), for the others: top-dose activation, negative = inhibition, actives largely listed as activators; actives 2.8% (n = 320,000); AID 485297; note: % of control where 0% means no effect; nearly all actives have a fitted effect of over 60% in size
#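 Cells were plated at 1500 per well in reduced-serum medium with 10% FBS and left 2 h. Compound in DMSO was then added for 24 h at 37 °C. Reporter signal was read by luminescence after 10 min with luciferase detection reagent.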
# NPC1 prom act: activators of NPC1 promoter. Potency, µM (titrated, usually from 9.22 µM), inactives show at the highest dose activation, hits mostly activators. actives 2.4% (n = 320,000). AID 485313. Huh7 NPC1 promoter luciferase reporter, 24 h; note: % of control where 0% means no effect; nearly all actives have a fitted effect of over 60% in size
#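 Stably transfected Huh7 (NPC1 promoter→luciferase), 1500 cells/well in Opti-MEM + 10% FBS, 2 h settle, then compound 24 h at 37 °C. Luminescence after 10 min with Amplite reagent.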
# ELG1 genotoxic: genotoxicity induction in ELG1-luciferase HEK293T cells; Potency, µM (top dose mostly 46 µM), inactives show at the top dose activity change, positive = activation, most hits filed as activators; HEK293T ELG1-luciferase reporter, luminescence, 16 h; actives 1.3% (n = 330,000); note: % of control where 0% means no effect; nearly all actives have a fitted effect of over 60% in size
#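 Screening used a luciferase reporter fused to human ELG1 in HEK293T cells. Luminescence was read on a CCD plate imager after 16 hr exposure and 30 min ONE-Glo incubation.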
# SMN2 splice enh: increases expression of the SMN2 splice variant; actives 2.8% (n = 210,000); HEK293 SMN2-luciferase splicing reporter, luminescence, 30-36 h; Potency, µM (doses to about 46.1 µM), without a hit: top-dose activity change, positive = activation, most hits filed as activators; note: % of control where 0% means no effect; nearly all actives have a fitted effect of over 55% in size
#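 HEK293 cells carry an SMN2 minigene-luciferase reporter in which exon 7 inclusion puts luciferase in frame. Cells were seeded at 2000 cells/well, attached for 10-12 hours, then exposed to compounds for 30-36 hours at 37C before ONE-Glo luminescence.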
# * = called active by the depositor; ? = inconclusive; nt = no result given; [ ] = dose if it differs, or a comment. A selection: hits, their analogues and other compounds. The true share with any hit is near 9.2%. Calls come from the whole dose curve; as a rule, active = well fitted curve in the direction sought with a large enough effect; inconclusive = small, poorly fitted or top-dose-only effect, or another doubt; inactive = no such curve, though single readings can be large; an effect the other way counts as inactive or inconclusive. Potency is the fitted concentration of half-maximal effect.
SMILES,FLuc counter,ELG1 repair inh,Rab9 promoter act,NPC1 prom act,ELG1 genotoxic,SMN2 splice enh
Cc1c(CC(=O)N[C@@H](C)C(=O)O)c(=O)oc2cc3oc4c(c3cc12)CCCC4,17µM*,2%,1%,0%,-3%,nt
CCc1c(C)nc2cc(-c3ccccc3)[nH]n2c1=O,11µM*,?,?,3.2µM*,?,nt
COCCCn1c(=O)c2sccc2n2c(CCCC(=O)NCc3cccc(OC)c3)nnc12,2%,1%,4%,-4%,-2%,nt
Cc1ccc(OCC(=O)Nc2ccc3nn(-c4ccc(Cl)cc4)nc3c2)cc1,2%,nt,nt,nt,nt,-16%
COc1ccc(Cn2c(C3CCCCC3)nc3c(c(=O)c4ccccc4n3C)c2=O)cc1,-3%,?,-2%,-2%,-9%,nt
Cc1nc(-c2ccc(C(=O)Nc3cccc(Br)c3)cc2)cs1,1.1µM*,?,?,?,?,10µM*
Cc1ccc(-c2nnc(-c3cccnc3)o2)cc1,12µM*,?,?,2.8µM*,21µM*,nt
Cc1ccc(C23CC4CC(CC(CC(=O)N5CCOCC5)(C4)C2)C3)cc1,-2%,-16%,-1%,1%,-3%,-16%
O=C(O)c1cc2c(s1)CCCC2,-6%,7%,-2%,-1%,-2%,7%
Cc1ccc(-c2cc(C(=O)N/N=C/c3ccoc3)c3ccccc3n2)cc1,4.8µM*,-10%,-7%,-8%,-3%,nt
c1cncc(-c2noc(-c3ccco3)n2)c1,?,?,4µM*,3.2µM*,?,-1%
N#Cc1cc2c(nc1SCc1ccncc1)CCC2,?,?,?,?,?,11µM*
COc1ccc(NC(=O)c2ccc(-c3ccccc3C(F)(F)F)o2)cc1,19µM*,?,4%,8%,9%,-1%
O=S(=O)(Nc1cccc2ccccc12)c1cccs1,1%,15%,20%,3%,4%,nt
O=C(COC(=O)CCN1C(=O)/C(=C\C=C\c2ccccc2)SC1=S)Nc1cc(F)ccc1F,13µM*,?,-7%,-2%,3%,-14%
COC(=O)C(Cc1c[nH]c2ccccc12)NC(=O)c1cncc(Br)c1 (stereo unspecified),-3%,-2%,-2%,6%,-13%,nt
O=C(Cc1ccc(Br)cc1)c1ccc(O)cc1O,15µM*,?,?,3.2µM*,?,nt
CCO[C@@H]1OC(C(=O)N2CCN(Cc3ccccc3)CC2)=C[C@H](C2CC2)[C@H]1CCCO,2%,15%,-1%,-4%,5%,nt
COc1ccc(-c2noc(CCC(=O)NC3CCCCCC3)n2)cc1,?,0%,1%,-2%,-2%,nt
c1ccc2c(c1)nc(-c1ccncc1)n2CCNc1nc(CN2CCCCC2)cs1,-1%,25%,-1%,-5%,2%,nt
COc1cc(C)ccc1OCc1cc(C(=O)NCc2ccncc2)no1,12µM*,?,2µM*,2.8µM*,18µM*,nt
NS(=O)(=O)c1ccc(N=Cc2c(O)c3ccccc3oc2=O)cc1,-3%,-1%,0%,-4%,-6%,-4%
Nn1c(Nc2ccccc2)nc2sc3c(c2c1=O)CCCC3,15µM*,?,0%,2%,10%,?
CCCCCCN(C(=O)CCCCCN1C(=O)NC(C2CCCCC2)C(C(=O)OCc2ccccc2)=C1C)C(C(=O)NCCCC)c1ccc(OCC(=O)OC)c(C(=O)OC)c1 (stereo unspecified),nt,nt,nt,nt,nt,-20%
Cc1cc(C(=O)NNC(=O)c2cccc(Cl)c2)no1,1%,8%,17%,2%,1%,nt
SMILES,FLuc counter,ELG1 repair inh,Rab9 promoter act,NPC1 prom act,ELG1 genotoxic,SMN2 splice enh
CCCc1noc(-c2ccc(-c3ccccc3)cc2)n1,1.5µM*,?,1.6µM*,1.6µM*,?,?
CC1CCN(S(=O)(=O)c2ccc3c(c2)N(CC(=O)NCc2ccccc2)C(=O)CO3)CC1,-4%,nt,nt,nt,nt,-7%
CC1(C)CC(=O)C2=C(C1)c1c(ccc3ncccc13)NC2c1cccs1 (stereo unspecified),-1%,19%,-24%,-19%,?,26%
O=C(NC1=NCCS1)c1cccs1,-19%,?,16%,4%,19%,28µM*
COc1ccc(-c2nnc(SCc3ccccc3F)o2)cc1OC,24µM*,?,?,29%,23%,18%
C=CCOC(=O)/C(=C/c1cccc2ccccc12)NC(=O)c1ccccc1,19µM*,?,20%,10%,10%,?
CC(C)c1nc2oc3c(NCC4CCCO4)ncnc3c2c2c1CCC2 (stereo unspecified),0%,16µM*,12%,-2%,-3%,?
CCCCC(NC(=O)Cc1c(C)c2cc3c4c(oc3c(C)c2oc1=O)CCCC4)C(=O)O (stereo unspecified),?,4%,-1%,-3%,-1%,nt
COc1ccc(C(=O)Nc2cc3c4c(c2)C(C)C(=O)N4CCC3)cc1OC (stereo unspecified),2%,?,2%,-4%,?,nt
NC(=O)c1ccccc1NC(=O)CN1CCCCCC1,4%,8%,0%,18%,-6%,nt
COc1ccccc1N(C)S(=O)(=O)c1ccc(C(=O)N(C)Cc2ccc(OC(F)F)cc2)cc1,-1%,16µM*,-10%,-6%,-9%,nt
O=C(Nc1ccc(F)cc1)c1ccc2c(=O)n3c(nc2c1)CCCCC3,13µM*,?,4.5µM*,3.2µM*,?,nt
Cc1ccccc1-c1noc(-c2ccc(N3CCCC3)c([N+](=O)[O-])c2)n1,13µM*,nt,nt,nt,nt,nt
CCn1c(C)csc1=NC(=O)c1ccccc1O,13µM*,?,2.8µM*,2.8µM*,?,-9%
CCOC(=O)N1CCC(=NNc2nc3ccccc3s2)CC1,3.4µM*,?,4µM*,2.5µM*,?,nt
C[C@@]1(C(=O)O)CCC[C@@H]1C(=O)O,nt,nt,nt,nt,nt,-20%[9.22 µM]
CC(C)Nc1nc2nonc2nc1Nc1ccccc1,2%,16µM*,-8%,2%,-8%,nt
CCCCSc1ncnc2c1c(-c1ccccc1)cn2-c1cccc(F)c1,-4%,nt,nt,nt,nt,8%

# Assay outcomes as filed in PubChem BioAssay.
